# Assay results taken from PubChem BioAssay AID588727 (Southern Research Specialized Biocontainment Screening …, 2011).
# The campaign covered roughly 350,000 compounds. About 450 (0.13%) were called active. The rule behind the calls is not given here. A selection follows. Measured potencies and affinities stand elsewhere. Where a SMILES comes first, the peptide text is derived from it. [ ]: non-standard residue; d: D form.
# Experiment: inhibitors of VEEV TC-83 cytopathic effect, confirmation, Vero cells (AID 588727)
# Conditions: VEEV TC-83 cytopathic effect inhibition, at 20 µM
# [1] = stronger effect = higher value unless noted
# [2] = measured here: 10K pilot screen inhibition, stronger effect = higher value
smiles,measurement,setting,value
CCOCCn1c(CN2CCN(c3cccc(Cl)c3)CC2)nc2c1c(=O)n(C)c(=O)n2C,inhibition,[1],inactive
COc1ccc(N2CCN(C(=O)c3cc(=O)c4cc(Cl)ccc4o3)CC2)cc1,inhibition,[1],0.39% (inactive)
Nc1ccc(C(=O)OCc2nc3ccccc3[nH]2)cc1,inhibition,[1],2.64% (inactive)
COC(=O)c1ccc(C(=O)OCc2nc3cc4ccccc4cc3[nH]2)cc1,inhibition,[1],0.06% (inactive)
COc1ccc(CN(CC(=O)NCc2ccc(F)cc2)C(=O)c2csnn2)cc1,inhibition,[1],1.52% (inactive)
COc1ccc(NC(=O)c2nc[nH]c2C(=O)NCC(=O)OC(C)(C)C)cc1,inhibition,[1],3.26% (inactive)
Cc1cccc(C(=O)NNC(=S)NC(=O)c2ccccc2)c1,inhibition,[1],46.7% (inactive)
O=C(NNC(=S)NC(=O)c1cccs1)c1ccc(O)cc1,inhibition,[1],3.95% (inactive)
Cc1cccc(C(=O)NC(=S)NNC(=O)c2cccs2)c1,inhibition,[1],inactive
Cc1ccc(C(=O)NNC(=O)c2ccco2)cc1,inhibition,[1],1.42% (inactive)
Cc1ccc(C(=O)NC(=S)NNC(=O)c2ccccc2)cc1,inhibition,[1],0.96% (inactive)
O=C(NNC(=S)NC(=O)c1ccccc1)c1ccc(O)cc1,inhibition,[1],4.47% (inactive)
Cc1cccc(C(=O)NC(=S)NCc2ccccc2)c1,inhibition,[1],2.47% (inactive)
O=C(NNC(=S)NC(=O)c1ccco1)c1ccc(F)cc1,inhibition,[1],0.7% (inactive)
COc1ccccc1NC(=O)C1CCN(S(=O)(=O)c2cccc3nonc23)CC1,inhibition,[1],9.33% (inactive)
CCOC(=O)c1ccc(NC(=O)CSc2nnc(CNc3ccc(OC)cc3)n2C)cc1,inhibition,[1],0.98% (inactive)
O=C(c1ccc(N2CCOCC2)c([N+](=O)[O-])c1)N1CCCCC1,inhibition,[1],2.47% (inactive)
CC1CC(C)CN(CCCNC(=O)CN2C(=O)c3cccnc3Oc3ccccc32)C1 (configuration not stated),inhibition,[1],inactive
O=C(CCC(=O)OCC(=O)c1ccc([N+](=O)[O-])cc1)Nc1ccccc1Cl,inhibition,[1],inactive
CCOc1ccc(CN2CCN(Cc3cn(CC)nc3C)CC2CCO)cc1 (configuration not stated),inhibition,[1],inactive
CCOC(=O)c1sc2nc(C)nc(Nc3ccc(OC)cc3)c2c1C,inhibition,[1],3.17% (inactive)
COc1ccc(C(=O)Nc2ccccc2C(=O)N2CCCCCC2)cc1OC,inhibition,[1],5.61% (inactive)
CN1CCN(CCC(=O)Nc2ccc(C3CCCC3)cc2)CC1,inhibition,[1],4.6% (inactive)
O=C(Nc1ccc(N2CCN(C(=O)c3ccco3)CC2)cc1)c1cccnc1Cl,inhibition,stronger effect = higher value,0.8% (inactive)
same,inhibition,[2],1.86%
COc1ccc(C)cc1NC(=O)C1CCN(C(=O)Cc2ccccc2)CC1,inhibition,[1],0.59% (inactive)
COc1ccc(C(=O)NC(=S)NNC(=O)COc2ccccc2)cc1,inhibition,[1],1.92% (inactive)
COc1ccccc1C(=O)NNC(=S)NC(=O)c1sc2ccccc2c1Cl,inhibition,[1],4.48% (inactive)
COc1ccc(C(=O)NNC(=S)NC(=O)c2ccc(OC)cc2)cc1,inhibition,[1],2.82% (inactive)
Cc1cccc(C)c1OCC(=O)NNC(=S)NC(=O)C1CC1,inhibition,[1],9.29% (inactive)
Cc1cccc(C(=O)NC(=S)NNC(=O)COc2c(C)cccc2C)c1,inhibition,[1],1.29% (inactive)
COc1ccc(C(=O)NC(=S)NNC(=O)c2ccc(C)cc2)cc1,inhibition,[1],50.1% (inactive)
O=C(COc1ccccc1)NNC(=S)NC(=O)c1ccccc1,inhibition,[1],52.2% (inactive)
COc1ccccc1C(=O)NC(=S)NNC(=O)c1sc2ccccc2c1Cl,inhibition,[1],0.8% (inactive)
CCCc1nnc(NC(=O)CNc2ccc(F)cc2)s1,inhibition,[1],1.71% (inactive)
CN(C)c1ccc(CNC(=O)c2cc(S(=O)(=O)N3CCCC3)cn2C)cc1,inhibition,stronger effect = higher value,0.58% (inactive)
same,inhibition,[2],0.765%
Cc1ccc(C)c(S(=O)(=O)N/N=C/c2ccc(N3CCOCC3)cc2)c1,inhibition,[1],13% (inactive)
COc1ccc(-c2nnc(SCc3cccc(C)c3)n2N)cc1,inhibition,[1],1.8% (inactive)
O=c1n(Cc2ccccc2Cl)nc2n1-c1ccccc1SC2,inhibition,[1],1.6% (inactive)
CN1CCN(NC(=O)c2cn(-c3ccccc3)nc2-c2cccc(Br)c2)CC1,inhibition,[1],4.96% (inactive)
COc1ccc(C(=O)NC(=S)NCCc2ccccc2)cc1,inhibition,[1],inactive
O=C(CCc1ccccc1)NNC(=S)NC(=O)c1ccccc1,inhibition,[1],8.58% (inactive)
COc1ccc(C(=O)NNC(=S)NC(=O)c2ccco2)cc1,inhibition,[1],3.21% (inactive)
O=C(NC(=S)NNC(=O)c1cc2ccccc2cc1O)c1ccco1,inhibition,[1],35.8% (inactive)
CC1CCN(c2ccc(C(=O)OCC(=O)NCCN3C(=O)CSC3=O)cc2[N+](=O)[O-])CC1,inhibition,[1],2.94% (inactive)
Nc1nc(=O)n(C2CCCO2)cc1Br (configuration not stated),inhibition,[1],inactive
CCCCn1nnnc1SCC(=O)NCc1ccco1,inhibition,[1],0.76% (inactive)
CCOc1ccc(CCNC(=O)CCc2nnc3ccc(N4CCOCC4)nn23)cc1OCC,inhibition,[1],0.04% (inactive)
CCN(CC(=O)Nc1ccc(NC(C)=O)cc1)C(=O)C12CC3CC(CC(Cl)(C3)C1)C2,inhibition,[1],inactive
Cn1cc(C(=O)Nc2ccc(Cl)c(Cl)c2)cn1,inhibition,[1],0.63% (inactive)
O=C(Nc1ccc(F)c([N+](=O)[O-])c1)c1cccs1,inhibition,[1],0.78% (inactive)
O=C(NC(Cc1c[nH]c2ccccc12)C(=O)O)c1cccs1 (configuration not stated),inhibition,[1],0.43% (inactive)
O=C(NC(Cc1c[nH]c2ccccc12)C(=O)N/N=C/c1ccc(Cl)cc1)c1cccs1 (configuration not stated),inhibition,[1],6% (inactive)
O=C(NC(Cc1c[nH]c2ccccc12)C(=O)Nc1ccc(OC(F)(F)F)cc1)c1cccs1 (configuration not stated),inhibition,[1],11.9% (inactive)
Cc1cc(C)nc(N2C(=O)CC(C(=O)O)NC2=NCCc2c[nH]c3ccccc23)n1 (configuration not stated),inhibition,[1],inactive
COc1ccc(/C=N/NC(=O)c2c(-c3ccccc3)noc2C)cc1,inhibition,[1],1.23% (inactive)
CN(C)CCCN(C(=O)c1ccc(S(=O)(=O)N2CCc3ccccc32)cc1)c1nc2c(Cl)cccc2s1,inhibition,[1],12.6% (inactive)
COc1cc2nc(N(CCCN(C)C)C(=O)c3ccc(S(=O)(=O)N4CCc5ccccc54)cc3)sc2cc1OC,inhibition,[1],5.52% (inactive)
O=C(NC1CONC1=O)OCC(Cl)(Cl)Cl (configuration not stated),inhibition,[1],inactive
CCc1nnc(NC(=O)C2CC(=O)N(Cc3ccco3)C2)s1 (configuration not stated),inhibition,[1],2.16% (inactive)
Cc1cccc[n+]1CC(=O)c1ccc([N+](=O)[O-])cc1,inhibition,[1],inactive
Cc1cc(C)c[n+](CC(=O)c2ccc(C)c([N+](=O)[O-])c2)c1,inhibition,[1],0.1% (inactive)
S=C(N/N=C/c1ccc2ncccc2c1)Nc1ccccc1,inhibition,[1],9.82% (inactive)
O=C(Nc1ccc2c(c1)CCCN2C(=O)c1cccs1)c1ccccc1,inhibition,[1],6.53% (inactive)
COc1ccccc1C(=O)Nc1ccc2c(c1)CCCN2C(=O)c1cccs1,inhibition,[1],4.26% (inactive)
CCn1nnnc1SCC(=O)N1CCOCC1,inhibition,[1],0.74% (inactive)
COc1ccc(N2CC(C(=O)N/N=C/c3cc([N+](=O)[O-])ccc3O)CC2=O)cc1 (configuration not stated),inhibition,[1],2.03% (inactive)
CCC(C)[C@@H]1NC(=O)N(CCCN2CCCC2=O)C1=O (some centres not stated),inhibition,[1],2.56% (inactive)
CC[C@H](C)[C@@H]1NC(=O)[C@H]([C@@H](C)CC)NC(=O)[C@@H](CC(C)C)NC(=O)[C@H](Cc2ccccc2)NC(=O)[C@H](Cc2ccccc2)NC(=O)[C@@H]2CCCN2C(=O)[C@@H]2CCCN2C(=O)[C@H](C(C)C)NC(=O)[C@H](CC(C)C)NC1=O (cyclo(FF[dL]IILVPP)),inhibition,[1],inactive
Cc1ccccc1NC(=O)NCCCN1CCN(C)CC1,inhibition,[1],0.45% (inactive)
Cc1ccccc1NC(=O)NCCN1CC1,inhibition,[1],inactive
CC(NC(=O)c1cccc(S(=O)(=O)N(C)c2ccccc2)c1)c1cccnc1 (configuration not stated),inhibition,[1],1.03% (inactive)
C[N+]1(CCCCSc2ccc(O)cc2)CCCCC1,inhibition,[1],inactive
Cc1ccc(NC(=O)CSc2ccc(-c3ccccn3)nn2)cc1,inhibition,[1],0.64% (inactive)
CC(C)(C)NC(=O)CSc1nc2ccccc2n1-c1ccccc1,inhibition,[1],7.16% (inactive)
Cn1nnnc1SCC(=O)Nc1ncc(Cl)cc1Cl,inhibition,[1],2.56% (inactive)
Cc1nnc(SCC(=O)Nc2ncc(Cl)cc2Cl)n1Cc1ccccc1,inhibition,[1],1.6% (inactive)
CC(C)NC(=O)CSc1nc2ccccc2n1-c1ccccc1,inhibition,[1],3.21% (inactive)
Cc1ccc(-n2c(SCC(=O)Nc3cccc(S(N)(=O)=O)c3)nc3ccccc32)cc1,inhibition,[1],2.21% (inactive)
O=C(CSc1nnc2ccccn12)Nc1ncc(Cl)cc1Cl,inhibition,[1],3.72% (inactive)
CC(C)c1ccc(-c2cc(C(=O)N3N=C(C(F)F)CC3(O)C(F)F)c3ccccc3n2)cc1 (configuration not stated),inhibition,[1],inactive
O=C1CCC(C(=O)N2CCCCO2)CN1CCc1ccccc1 (configuration not stated),inhibition,[1],2.16% (inactive)
COc1ccc(C2CN=NC2C(=O)c2ccccc2)cc1 (configuration not stated),inhibition,[1],0.98% (inactive)
Cc1ccc(/C=N/n2c(-c3cccnc3)n[nH]c2=S)o1,inhibition,[1],0.4% (inactive)
CC(=O)Nc1ccc(S(=O)(=O)NC2=NCN(c3cccc([N+](=O)[O-])c3)CN2)cc1,inhibition,[1],0.07% (inactive)
Cc1nn(-c2ccccc2)c2c1C1(C(=O)Nc3ccccc31)N1C(=N2)Sc2ccccc21 (configuration not stated),inhibition,[1],1.86% (inactive)
CCCCCc1ccc(-c2nnc(N)s2)cc1,inhibition,[1],2.86% (inactive)
CC1=Nc2cc(C(=O)N3CCCC3)ccc2Sc2ccc(C)cc21,inhibition,[1],1.14% (inactive)
CC1=Nc2cc(C(=O)O)ccc2Sc2c(C)ccc(C)c21,inhibition,[1],0.43% (inactive)
CCOc1ccc(CCNC(=O)CCS(=O)(=O)c2ccc(OC)cc2)cc1OCC,inhibition,[1],0.09% (inactive)
O=C(Cn1ncc2c([nH]c3ccccc32)c1=O)NCCc1ccc(Cl)cc1,inhibition,[1],1.06% (inactive)
CCN(CC)c1ccc(-n2cc3c(=O)n(C)c(=O)n(C)c3c2)cc1,inhibition,[1],5.43% (inactive)
Cc1ccc(C)c(NC(=O)c2ccc3ccccc3n2)c1,inhibition,[1],4.34% (inactive)
CC(=O)OCC(=O)C1(O)CCC2C3CC(C)C4=CC(=O)CCC4(C)C3C(O)CC21C (configuration not stated),inhibition,[1],2.53% (inactive)
C[C@@H]1O[C@@H](O[C@@H]2C=C3CCC4C(CC[C@]5(C)[C@@H](c6ccc(=O)oc6)CC[C@]45O)[C@@]3(C)CC2)[C@H](O)[C@H](O)[C@H]1O (some centres not stated),inhibition,[1],23.8% (inactive)
CNC(=O)Nc1ccc(C(=O)N/N=C\C23CC[C@@H](O)CC2(O)CC[C@@H]2[C@@H]3CCC3(C)C(C4=CC(=O)OC4)CCC23O)cc1 (some centres not stated),inhibition,[1],3.29% (inactive)
